# Source: article PMC7862700, “An all-to-all approach to the identification of sequence-specific readers for epigenetic DNA modifications on cytosine”
# Tests used:
# Assay in all cases: DAPPL (digital affinity profiling via proximity ligation, sequencing); 10 mM Tris-HCl pH 7.5, 50 mM NaCl, 1 mM DTT, 4% glycerol, room temperature, 30 min; GST-TFs on glutathione beads, 16-mer random dsDNA library, 0.1% formaldehyde crosslink after washing; high values mean tight binding
# [1] = target: T1, FLI1 (Homo sapiens, UniProt Q01543 1-452); conditions: protein: recombinant; tags: N-terminal GST; dsDNA, one strand shown
# T1 sequence: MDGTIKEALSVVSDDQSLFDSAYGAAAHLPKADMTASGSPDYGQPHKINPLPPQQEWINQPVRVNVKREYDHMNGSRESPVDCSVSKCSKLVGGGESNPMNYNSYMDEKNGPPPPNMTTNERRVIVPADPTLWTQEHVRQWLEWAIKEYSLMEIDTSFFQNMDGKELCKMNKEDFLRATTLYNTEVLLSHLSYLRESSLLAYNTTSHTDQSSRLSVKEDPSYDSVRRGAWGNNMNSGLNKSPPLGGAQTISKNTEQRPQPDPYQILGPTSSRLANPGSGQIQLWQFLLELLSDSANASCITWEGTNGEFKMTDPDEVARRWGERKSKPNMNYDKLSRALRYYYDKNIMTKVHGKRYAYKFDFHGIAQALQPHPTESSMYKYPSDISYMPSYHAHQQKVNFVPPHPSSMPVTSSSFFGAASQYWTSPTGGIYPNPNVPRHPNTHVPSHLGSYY
# How it was run: (§1)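 Pools of DNA-barcoded human transcription factors, expressed in yeast as GST fusions on glutathione beads and combined with a tag-only sample, were incubated with 200 nmole of a 16-mer random double-stranded DNA library. Incubation took 30 min at room temperature in Tris/NaCl/DTT/glycerol buffer and was followed by washing, 0.1% formaldehyde crosslinking, proximity ligation (BsaI/T4 ligase, 1 h, 37 °C), PCR amplification and sequencing on an Illumina NextSeq500. Binding signal is the ratio of a hexamer's read frequency for a factor to its frequency for the tag-only sample.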
# [2] = target: T2, ELK1 (Homo sapiens, UniProt P19419 1-428); conditions: protein: recombinant; tags: N-terminal GST; dsDNA, one strand shown
# T2 sequence: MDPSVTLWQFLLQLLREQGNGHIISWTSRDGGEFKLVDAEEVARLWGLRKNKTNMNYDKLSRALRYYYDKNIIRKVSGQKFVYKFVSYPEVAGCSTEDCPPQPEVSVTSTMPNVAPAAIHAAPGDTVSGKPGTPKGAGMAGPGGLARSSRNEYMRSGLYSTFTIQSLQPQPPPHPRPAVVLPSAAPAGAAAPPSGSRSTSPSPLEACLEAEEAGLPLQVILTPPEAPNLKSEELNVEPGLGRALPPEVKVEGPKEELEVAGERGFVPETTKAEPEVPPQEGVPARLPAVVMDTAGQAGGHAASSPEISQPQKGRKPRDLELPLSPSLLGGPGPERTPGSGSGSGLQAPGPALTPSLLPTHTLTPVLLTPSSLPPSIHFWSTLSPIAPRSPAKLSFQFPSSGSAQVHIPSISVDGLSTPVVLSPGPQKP
# How it was run: as §1
# [3] = target: T3, GABPA (Homo sapiens, UniProt Q06546 1-454); conditions: protein: recombinant; tags: N-terminal GST; dsDNA, one strand shown
# T3 sequence: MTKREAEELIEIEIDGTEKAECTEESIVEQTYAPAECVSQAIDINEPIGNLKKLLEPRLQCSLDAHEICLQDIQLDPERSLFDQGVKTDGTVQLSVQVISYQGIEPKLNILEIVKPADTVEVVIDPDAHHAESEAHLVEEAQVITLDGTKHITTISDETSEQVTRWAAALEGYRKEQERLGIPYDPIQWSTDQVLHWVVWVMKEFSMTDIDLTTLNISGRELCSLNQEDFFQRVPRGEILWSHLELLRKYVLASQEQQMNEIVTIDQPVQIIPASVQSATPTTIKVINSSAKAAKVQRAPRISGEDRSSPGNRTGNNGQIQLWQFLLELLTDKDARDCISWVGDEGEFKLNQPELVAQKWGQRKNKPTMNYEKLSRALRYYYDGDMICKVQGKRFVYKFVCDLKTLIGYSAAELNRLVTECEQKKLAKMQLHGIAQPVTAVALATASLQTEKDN
# How it was run: as §1
# [4] = target: T4, ERG (Homo sapiens, UniProt P11308 1-479); conditions: protein: recombinant; tags: N-terminal GST; dsDNA, one strand shown
# T4 sequence: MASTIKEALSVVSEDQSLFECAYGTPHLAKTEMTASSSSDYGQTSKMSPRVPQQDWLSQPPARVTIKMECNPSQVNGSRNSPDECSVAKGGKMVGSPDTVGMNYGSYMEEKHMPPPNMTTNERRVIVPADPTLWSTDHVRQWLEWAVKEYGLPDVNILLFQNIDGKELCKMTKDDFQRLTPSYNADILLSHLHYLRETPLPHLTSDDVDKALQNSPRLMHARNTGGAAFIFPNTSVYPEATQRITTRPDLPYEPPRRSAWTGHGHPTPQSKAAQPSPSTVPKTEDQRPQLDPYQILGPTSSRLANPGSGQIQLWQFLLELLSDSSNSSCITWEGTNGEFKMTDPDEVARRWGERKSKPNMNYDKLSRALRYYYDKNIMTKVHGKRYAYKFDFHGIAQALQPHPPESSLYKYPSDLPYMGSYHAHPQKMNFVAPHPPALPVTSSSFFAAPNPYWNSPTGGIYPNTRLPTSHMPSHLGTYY
# How it was run: as §1
# [5] = target: ELF1 (Homo sapiens, UniProt P32519 1-619); conditions: protein: recombinant; tags: N-terminal GST; dsDNA, one strand shown
# ELF1, sequence (P32519 whole entry): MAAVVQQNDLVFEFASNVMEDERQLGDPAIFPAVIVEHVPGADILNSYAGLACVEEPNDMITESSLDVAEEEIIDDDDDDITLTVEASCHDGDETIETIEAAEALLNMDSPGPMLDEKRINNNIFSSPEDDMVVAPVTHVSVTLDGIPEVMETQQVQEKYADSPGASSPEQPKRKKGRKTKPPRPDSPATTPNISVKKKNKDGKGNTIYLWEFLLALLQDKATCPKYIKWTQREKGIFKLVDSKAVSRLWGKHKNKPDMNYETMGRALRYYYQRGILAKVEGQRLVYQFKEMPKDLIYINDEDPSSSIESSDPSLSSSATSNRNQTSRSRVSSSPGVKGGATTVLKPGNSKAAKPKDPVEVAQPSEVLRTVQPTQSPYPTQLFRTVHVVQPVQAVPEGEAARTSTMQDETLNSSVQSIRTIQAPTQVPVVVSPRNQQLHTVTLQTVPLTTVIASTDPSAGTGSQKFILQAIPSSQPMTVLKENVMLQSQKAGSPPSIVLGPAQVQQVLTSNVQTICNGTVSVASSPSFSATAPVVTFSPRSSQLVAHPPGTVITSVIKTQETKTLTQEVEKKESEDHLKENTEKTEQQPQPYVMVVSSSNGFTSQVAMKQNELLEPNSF
# How it was run: as §1
# [6] = target: T5, EHF (Homo sapiens, UniProt Q9NZC4 1-300); conditions: protein: recombinant; tags: N-terminal GST; dsDNA, one strand shown
# T5 sequence: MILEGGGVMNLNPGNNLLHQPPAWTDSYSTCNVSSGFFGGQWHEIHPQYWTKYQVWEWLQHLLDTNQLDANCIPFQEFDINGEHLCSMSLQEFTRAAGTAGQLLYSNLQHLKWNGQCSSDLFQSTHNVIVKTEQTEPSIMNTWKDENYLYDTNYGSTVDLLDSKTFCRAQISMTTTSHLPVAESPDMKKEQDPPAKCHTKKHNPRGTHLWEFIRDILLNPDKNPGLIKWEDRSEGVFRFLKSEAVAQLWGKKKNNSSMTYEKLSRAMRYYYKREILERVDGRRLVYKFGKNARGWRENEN
# How it was run: as §1
# [7] = target: SPI1 (Homo sapiens, UniProt P17947 1-270); conditions: protein: recombinant; tags: N-terminal GST; dsDNA, one strand shown
# How it was run: as §1
# [8] = target: SPIB (Homo sapiens, UniProt Q01892 1-262); conditions: protein: recombinant; tags: N-terminal GST; dsDNA, one strand shown
# SPIB, sequence (Q01892 whole entry): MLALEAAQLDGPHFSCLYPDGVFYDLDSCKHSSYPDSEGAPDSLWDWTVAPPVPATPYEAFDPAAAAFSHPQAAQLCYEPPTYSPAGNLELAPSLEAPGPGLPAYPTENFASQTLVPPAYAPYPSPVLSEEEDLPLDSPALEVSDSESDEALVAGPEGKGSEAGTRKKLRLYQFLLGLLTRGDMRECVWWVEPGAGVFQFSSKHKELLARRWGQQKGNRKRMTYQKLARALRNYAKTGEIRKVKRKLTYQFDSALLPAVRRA
# How it was run: as §1
# [9] = target: T6, ELK3 (Homo sapiens, UniProt P41970 1-407); conditions: protein: recombinant; tags: N-terminal GST; dsDNA, one strand shown
# T6 sequence: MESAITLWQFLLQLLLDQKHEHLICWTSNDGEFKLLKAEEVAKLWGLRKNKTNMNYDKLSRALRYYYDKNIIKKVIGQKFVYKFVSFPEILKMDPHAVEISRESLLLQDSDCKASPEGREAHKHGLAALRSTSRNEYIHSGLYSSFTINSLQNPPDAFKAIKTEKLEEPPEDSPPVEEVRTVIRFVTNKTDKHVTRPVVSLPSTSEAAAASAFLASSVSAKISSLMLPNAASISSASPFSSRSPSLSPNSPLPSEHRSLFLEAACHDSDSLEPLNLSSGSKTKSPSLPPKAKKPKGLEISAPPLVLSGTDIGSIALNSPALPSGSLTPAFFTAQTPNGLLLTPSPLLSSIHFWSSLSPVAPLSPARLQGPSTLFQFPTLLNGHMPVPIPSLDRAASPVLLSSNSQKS
# How it was run: as §1
# [10] = target: T7, FEV (Homo sapiens, UniProt Q99581 1-238); conditions: protein: recombinant; tags: N-terminal GST; dsDNA, one strand shown
# T7 sequence: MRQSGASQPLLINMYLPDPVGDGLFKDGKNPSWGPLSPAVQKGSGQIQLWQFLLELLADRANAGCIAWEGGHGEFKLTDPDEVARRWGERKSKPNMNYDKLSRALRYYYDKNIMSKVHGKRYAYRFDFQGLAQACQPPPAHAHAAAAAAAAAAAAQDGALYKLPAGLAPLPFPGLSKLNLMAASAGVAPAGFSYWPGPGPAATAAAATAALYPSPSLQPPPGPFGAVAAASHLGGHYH
# How it was run: as §1
# [11] = target: ETV5 (Homo sapiens, UniProt P41161 1-510); conditions: protein: recombinant; tags: N-terminal GST; dsDNA, one strand shown
# ETV5, sequence (P41161 whole entry): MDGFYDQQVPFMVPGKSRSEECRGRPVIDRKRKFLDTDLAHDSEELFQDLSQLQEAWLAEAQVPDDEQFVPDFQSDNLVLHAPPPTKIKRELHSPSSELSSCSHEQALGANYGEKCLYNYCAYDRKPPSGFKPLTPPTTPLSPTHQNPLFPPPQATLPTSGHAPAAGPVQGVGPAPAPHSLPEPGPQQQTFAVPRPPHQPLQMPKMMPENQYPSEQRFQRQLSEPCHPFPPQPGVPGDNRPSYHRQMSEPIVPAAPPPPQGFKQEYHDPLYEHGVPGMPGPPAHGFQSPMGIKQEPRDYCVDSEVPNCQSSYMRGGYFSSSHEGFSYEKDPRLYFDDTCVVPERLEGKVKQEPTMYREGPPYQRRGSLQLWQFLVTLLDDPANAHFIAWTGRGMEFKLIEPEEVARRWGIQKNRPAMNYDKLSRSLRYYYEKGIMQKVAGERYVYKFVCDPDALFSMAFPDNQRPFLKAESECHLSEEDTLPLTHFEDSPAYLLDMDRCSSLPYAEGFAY
# How it was run: as §1
# [12] = target: HSF1 (Homo sapiens, UniProt Q00613 1-529); conditions: protein: recombinant; tags: N-terminal GST; chain copies: 3; dsDNA, one strand shown
# HSF1, sequence (Q00613 whole entry): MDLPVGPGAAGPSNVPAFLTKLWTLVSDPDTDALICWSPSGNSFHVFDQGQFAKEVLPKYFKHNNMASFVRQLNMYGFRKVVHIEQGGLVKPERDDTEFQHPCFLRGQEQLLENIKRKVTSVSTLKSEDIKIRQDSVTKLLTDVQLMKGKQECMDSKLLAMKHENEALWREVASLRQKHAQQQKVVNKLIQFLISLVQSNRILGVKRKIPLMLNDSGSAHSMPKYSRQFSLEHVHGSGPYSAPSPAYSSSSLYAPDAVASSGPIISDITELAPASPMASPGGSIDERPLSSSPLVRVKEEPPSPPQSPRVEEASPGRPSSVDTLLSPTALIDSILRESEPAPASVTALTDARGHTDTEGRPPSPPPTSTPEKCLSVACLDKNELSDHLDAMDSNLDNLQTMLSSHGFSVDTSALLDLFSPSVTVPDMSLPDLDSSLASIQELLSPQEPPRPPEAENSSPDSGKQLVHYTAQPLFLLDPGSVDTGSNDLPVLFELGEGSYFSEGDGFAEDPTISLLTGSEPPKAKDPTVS
# How it was run: as §1
# [13] = target: T8, SPIC (Homo sapiens, UniProt Q8N5J4 1-248); conditions: protein: recombinant; tags: N-terminal GST; dsDNA, one strand shown
# T8 sequence: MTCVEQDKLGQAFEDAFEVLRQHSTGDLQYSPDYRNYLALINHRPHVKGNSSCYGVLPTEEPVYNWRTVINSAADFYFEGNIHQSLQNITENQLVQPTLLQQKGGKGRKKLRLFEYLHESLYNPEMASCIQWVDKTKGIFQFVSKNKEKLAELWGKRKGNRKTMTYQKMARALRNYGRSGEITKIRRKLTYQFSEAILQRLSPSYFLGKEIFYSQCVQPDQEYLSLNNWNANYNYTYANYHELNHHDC
# How it was run: as §1
# [14] = target: ELF4 (Homo sapiens, UniProt Q99607 1-663); conditions: protein: recombinant; tags: N-terminal GST; dsDNA, one strand shown
# ELF4, sequence (Q99607 whole entry): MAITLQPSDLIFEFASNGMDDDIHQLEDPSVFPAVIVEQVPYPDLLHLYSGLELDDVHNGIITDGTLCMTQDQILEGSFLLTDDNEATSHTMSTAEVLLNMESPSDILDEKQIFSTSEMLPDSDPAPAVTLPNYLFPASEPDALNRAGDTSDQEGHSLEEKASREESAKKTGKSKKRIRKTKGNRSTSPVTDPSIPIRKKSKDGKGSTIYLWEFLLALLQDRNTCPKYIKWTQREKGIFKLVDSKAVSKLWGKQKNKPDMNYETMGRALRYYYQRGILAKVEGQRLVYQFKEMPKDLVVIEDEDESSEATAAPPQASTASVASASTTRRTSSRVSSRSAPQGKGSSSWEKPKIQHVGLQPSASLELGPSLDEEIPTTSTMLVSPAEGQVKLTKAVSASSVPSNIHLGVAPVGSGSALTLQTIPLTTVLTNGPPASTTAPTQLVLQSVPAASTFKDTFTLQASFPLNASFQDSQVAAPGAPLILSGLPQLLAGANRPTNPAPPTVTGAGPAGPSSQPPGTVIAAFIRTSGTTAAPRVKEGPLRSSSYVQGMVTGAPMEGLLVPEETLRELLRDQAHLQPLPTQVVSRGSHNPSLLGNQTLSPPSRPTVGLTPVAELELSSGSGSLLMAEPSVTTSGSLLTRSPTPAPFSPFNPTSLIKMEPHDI
# How it was run: as §1
# [15] = target: T9, ELK4 (Homo sapiens, UniProt P28324-2 1-405); conditions: protein: recombinant; tags: N-terminal GST; dsDNA, one strand shown
# T9 sequence: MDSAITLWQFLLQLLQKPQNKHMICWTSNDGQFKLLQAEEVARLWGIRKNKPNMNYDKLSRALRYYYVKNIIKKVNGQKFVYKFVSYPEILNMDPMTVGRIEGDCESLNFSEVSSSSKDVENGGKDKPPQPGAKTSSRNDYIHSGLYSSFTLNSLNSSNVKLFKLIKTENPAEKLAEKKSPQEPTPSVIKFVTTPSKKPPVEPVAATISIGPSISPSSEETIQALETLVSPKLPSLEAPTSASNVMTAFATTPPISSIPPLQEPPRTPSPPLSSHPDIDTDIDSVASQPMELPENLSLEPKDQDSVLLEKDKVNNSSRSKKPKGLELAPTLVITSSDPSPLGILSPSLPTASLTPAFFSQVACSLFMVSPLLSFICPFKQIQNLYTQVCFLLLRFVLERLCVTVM
# How it was run: as §1
# [16] = target: T10, ETV2 (Homo sapiens, UniProt O00321 1-342); conditions: protein: recombinant; tags: N-terminal GST; dsDNA, one strand shown
# T10 sequence: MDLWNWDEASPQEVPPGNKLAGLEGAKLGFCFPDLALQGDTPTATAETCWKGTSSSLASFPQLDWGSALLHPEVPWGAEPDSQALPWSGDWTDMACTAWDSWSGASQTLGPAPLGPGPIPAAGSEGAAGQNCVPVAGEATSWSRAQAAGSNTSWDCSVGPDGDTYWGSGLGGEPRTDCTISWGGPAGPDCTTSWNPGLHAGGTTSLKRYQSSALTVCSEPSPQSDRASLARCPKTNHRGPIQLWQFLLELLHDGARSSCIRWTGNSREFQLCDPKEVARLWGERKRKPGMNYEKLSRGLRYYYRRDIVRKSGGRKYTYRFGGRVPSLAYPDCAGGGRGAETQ
# How it was run: as §1
# [17] = target: T11, ELF3 (Homo sapiens, UniProt P78545 1-371); conditions: protein: recombinant; tags: N-terminal GST; dsDNA, one strand shown
# T11 sequence: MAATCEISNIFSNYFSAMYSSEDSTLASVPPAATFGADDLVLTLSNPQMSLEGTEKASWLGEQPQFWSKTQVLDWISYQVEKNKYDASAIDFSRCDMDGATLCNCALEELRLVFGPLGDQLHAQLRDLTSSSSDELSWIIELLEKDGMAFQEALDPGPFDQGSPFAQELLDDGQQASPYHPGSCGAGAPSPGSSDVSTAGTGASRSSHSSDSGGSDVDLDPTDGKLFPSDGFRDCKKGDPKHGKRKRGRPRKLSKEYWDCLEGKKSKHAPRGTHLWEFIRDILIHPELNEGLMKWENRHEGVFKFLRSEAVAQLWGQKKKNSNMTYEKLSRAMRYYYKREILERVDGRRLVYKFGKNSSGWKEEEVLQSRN
# How it was run: as §1
# [18] = target: CRX (Homo sapiens, UniProt O43186 1-299); conditions: protein: recombinant; tags: N-terminal GST; dsDNA, one strand shown
# CRX, sequence (O43186 whole entry): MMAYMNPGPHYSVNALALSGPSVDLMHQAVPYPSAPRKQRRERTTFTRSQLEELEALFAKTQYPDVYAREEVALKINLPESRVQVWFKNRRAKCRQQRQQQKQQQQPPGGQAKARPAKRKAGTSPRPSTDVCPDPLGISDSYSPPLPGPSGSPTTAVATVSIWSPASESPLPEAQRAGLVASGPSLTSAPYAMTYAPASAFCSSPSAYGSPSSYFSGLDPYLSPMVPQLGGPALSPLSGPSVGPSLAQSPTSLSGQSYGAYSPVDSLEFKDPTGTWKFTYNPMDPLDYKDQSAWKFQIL
# How it was run: as §1
# [19] = target: ETV1 (Homo sapiens, UniProt P50549 1-477); conditions: protein: recombinant; tags: N-terminal GST; dsDNA, one strand shown
# ETV1, sequence (P50549 whole entry): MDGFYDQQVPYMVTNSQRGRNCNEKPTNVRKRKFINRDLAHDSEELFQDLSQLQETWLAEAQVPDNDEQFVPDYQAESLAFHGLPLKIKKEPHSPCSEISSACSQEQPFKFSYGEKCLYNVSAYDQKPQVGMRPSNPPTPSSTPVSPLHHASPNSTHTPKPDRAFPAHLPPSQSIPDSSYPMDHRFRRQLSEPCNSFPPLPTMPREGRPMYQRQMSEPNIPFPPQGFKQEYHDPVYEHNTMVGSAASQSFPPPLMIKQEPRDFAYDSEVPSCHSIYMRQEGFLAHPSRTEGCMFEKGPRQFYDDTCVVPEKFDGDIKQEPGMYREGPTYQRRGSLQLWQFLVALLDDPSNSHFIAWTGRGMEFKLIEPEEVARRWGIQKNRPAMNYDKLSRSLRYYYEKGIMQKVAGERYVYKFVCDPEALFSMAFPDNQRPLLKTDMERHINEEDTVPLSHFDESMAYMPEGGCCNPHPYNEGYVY
# How it was run: as §1
sequence,measurement,setting,value
GAATCC,binding signal,[1],"1.15 fold enrichment (6-mer frequency, TF over GST control)"
same,binding signal,[2],"1.09 fold enrichment (6-mer frequency, TF over GST control)"
same,binding signal,[3],"1.08 fold enrichment (6-mer frequency, TF over GST control)"
same,binding signal,[4],"1.18 fold enrichment (6-mer frequency, TF over GST control)"
same,binding signal,[5],"1.13 fold enrichment (6-mer frequency, TF over GST control)"
same,binding signal,[6],"1.14 fold enrichment (6-mer frequency, TF over GST control)"
same,binding signal,[7],"1.14 fold enrichment (6-mer frequency, TF over GST control)"
same,binding signal,[8],"1.11 fold enrichment (6-mer frequency, TF over GST control)"
same,binding signal,[9],"1.08 fold enrichment (6-mer frequency, TF over GST control)"
same,binding signal,[10],"1.13 fold enrichment (6-mer frequency, TF over GST control)"
same,binding signal,[11],"1.17 fold enrichment (6-mer frequency, TF over GST control)"
same,binding signal,[12],"1.21 fold enrichment (6-mer frequency, TF over GST control)"
same,binding signal,[13],"1.1 fold enrichment (6-mer frequency, TF over GST control)"
same,binding signal,[14],"1.12 fold enrichment (6-mer frequency, TF over GST control)"
same,binding signal,[15],"1.19 fold enrichment (6-mer frequency, TF over GST control)"
same,binding signal,[16],"1.09 fold enrichment (6-mer frequency, TF over GST control)"
same,binding signal,[17],"1.02 fold enrichment (6-mer frequency, TF over GST control)"
same,binding signal,[18],"1.19 fold enrichment (6-mer frequency, TF over GST control)"
same,binding signal,[19],"1.13 fold enrichment (6-mer frequency, TF over GST control)"
